# Screening results from PubChem BioAssay.
# In the library only some 2.4% were active in any assay of this set; here they are far more common.
# M1 PAM parental: M1 PAM counterscreen hit in parental CHO-K1 cells; ATP EC20, Fluo-8 calcium fluorescence; 0% at ATP EC20, 100% at ATP max; activation, % at 3 µM; 360,000 compounds, 0.02% hits;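 active = activation above the run cutoff, the mean activation of all test compounds plus 3 SD, cut at about 40% in these data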;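 note: peak over basal fluorescence ratio in a 140 s read after ATP addition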
# CHRM1 antagonist: human CHRM1 antagonism. P11229. CHO-K1 hM1, Fluo-8 calcium fluorescence, ACh EC80 antagonist. inhibition, % at 3 µM. 360,000 compounds, 1.3% hits. AID 588852;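 active = percent inhibition above its own plate's cutoff, namely the mean of that plate's compound wells plus 3 SD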;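 note: peak over basal fluorescence ratio during 140 s after agonist addition; 0% = ACh EC80 plus DMSO and 100% = DMSO alone without agonist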
# Target sequence (P11229 whole entry, looked up): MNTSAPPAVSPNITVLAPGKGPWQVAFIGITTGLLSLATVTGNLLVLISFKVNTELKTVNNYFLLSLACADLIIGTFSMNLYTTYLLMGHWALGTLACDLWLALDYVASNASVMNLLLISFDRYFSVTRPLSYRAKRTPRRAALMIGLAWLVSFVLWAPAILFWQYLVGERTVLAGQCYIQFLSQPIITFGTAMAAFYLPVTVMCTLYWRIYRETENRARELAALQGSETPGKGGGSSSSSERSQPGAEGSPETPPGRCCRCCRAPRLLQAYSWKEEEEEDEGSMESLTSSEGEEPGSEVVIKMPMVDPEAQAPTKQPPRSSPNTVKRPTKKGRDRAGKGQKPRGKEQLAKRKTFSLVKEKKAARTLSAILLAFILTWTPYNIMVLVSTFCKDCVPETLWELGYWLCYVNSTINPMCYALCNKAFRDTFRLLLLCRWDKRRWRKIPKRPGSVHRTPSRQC
# CHO-K1 Ca antag: M1 antagonist counterscreen hit in parental CHO-K1 cells; ATP-induced calcium, Fluo-8 fluorescence; AID 602250; inhibition, % at 3 µM; 360,000 compounds, 0.6% hits;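 active = inhibition above a per-plate cutoff, the plate's mean sample inhibition plus 3 SD, cut at about 24% in these data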;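 note: 0% = DMSO plus EC80 ATP and 100% = DMSO alone without ATP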
# M1 PAM: potentiates human M1 receptor response to acetylcholine; P11229; 360,000 compounds, 0.088% hits; AID 588819; activation, % at 3 µM; CHO-K1 hM1, Fluo-8 calcium fluorescence, ACh EC20; 0% = ACh EC20, 100% = maximal ACh; in the data active = activation above about 19%, passing the limit was not always enough
# CHRM1 agonist: agonists of human M1 muscarinic receptor | P11229 | CHO-K1 hM1, Fluo-8 calcium fluorescence, agonist mode; 0% DMSO, 100% acetylcholine EC100 | activation, % at 3 µM | 360,000 compounds, 0.33% hits;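 active = activation above the run's mean compound activation plus 3 SD, cut at about 16% in these data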;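 note: peak over basal fluorescence ratio within a 140 s kinetic read after compound addition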
# CHO-K1 Ca ag: nonselective activator or artifact in parental CHO-K1 cells | 360,000 compounds, 0.48% hits | activation, % at 3 µM | Fluo-8 calcium fluorescence; scaled to maximal ATP response, vehicle zero; in the data active = activation above about 15%;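 note: untransfected CHO-K1 host cells lacking M1 receptor as counterscreen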
# * hit, by the source's call; . = not tested or not shown.
SMILES,M1 PAM parental,CHRM1 antagonist,CHO-K1 Ca antag,M1 PAM,CHRM1 agonist,CHO-K1 Ca ag
CCC(=O)c1ccc(OCC(=O)OCC(=O)Nc2ccc(C)c(S(=O)(=O)N3CCCCC3)c2)cc1,2,17,-4,-17,3,16*
COc1ccc(NC(=O)N2CCCC2C(=O)Nc2ccc(C)cc2C)cc1 (stereo unspecified),29,-12,-16,9,-6,1
CC(C)CC1NC(=O)N(CC(=O)Nc2ccc3c(c2)OCCO3)C1=O (stereo unspecified),11,-4,-10,6,-2,1
CC(=O)N/C(=C\c1ccccc1)C(=O)OCc1ccc(F)cc1,7,-14,-6,15,2,-1
CSc1ccc2c(c1)C(N1CCN(C)CC1)Cc1ccc(F)cc1S2 (stereo unspecified),9,69*,1,-27,-7,1
O=C(CC[C@H]1O[C@@H](n2cnc3c(NC(=O)c4ccccc4)ncnc32)[C@H](O)[C@@H]1O)N[C@@H](CO)Cc1c[nH]c2ccccc12,19,-30,-23,6,-4,1
O=C1c2cccc3cccc(c23)C(=O)N1CC1CCN(CC(O)COc2ccc3ccccc3c2)CC1 (stereo unspecified),11,47*,-2,-16,1,11
COc1ccc(C)cc1Nc1n[n+](-c2ccccc2)c(-c2c(OC)ccc3ccccc23)s1,1,31*,16,-18,-2,16*
CCCCN(CC)CCCNC(=O)C1CCN(c2ncnc3c2sc2cccc(F)c23)CC1,-8,42*,-1,-18,-5,0
CCCC(O)(c1ccc(Cl)cc1)C(CN1CCOCC1)c1ccc(Cl)cc1 (stereo unspecified),6,6,-14,-4,-7,0
CN(C)C(=O)CCc1ccc2c3c([nH]c2c1)[C@]1(CCc2ccccc2)[C@@H](C(=O)N2CCCCC2)C[C@H](CC(=O)NC(C)(C)C)C(=O)N1CC3,13,-17,-5,13,-10,0
O=C(COC(=O)c1cnccn1)Nc1ccc(Cl)cn1,-29,-16,27*,12,4,0
CC(=O)Nc1ccc(S(=O)(=O)N2CCN(c3cc(C)ccc3C)CC2)cc1,10,-10,-7,0,0,3
CC(C)N(Cc1ccccc1)C(=O)CN1C(=O)COc2ccc(S(=O)(=O)N3CCCCCC3)cc21,38,9,-30,-2,6,16*
COc1ccc(S(=O)(=O)N2CCOCC2)cc1Br,18,0,-8,9,-6,4
CCc1nc2ccc(C(=O)NCCOc3ccc(OC)cc3)cn2c1N(C)Cc1ccc(OC)cc1,6,30*,7,-20,-6,4
COC(=O)C1CCCCN1C(=O)c1cc(COc2cccc3cnccc23)on1 (stereo unspecified),-22,43*,28*,-15,1,15*
C[C@@H](c1ccccc1)N1C[C@@H](COCc2ccccc2)Oc2cc(N3CC[C@@H](N(C)C)C3)ccc2S1(=O)=O,18,.,-9,.,.,2
Cc1nc(-c2ccc(O)c(O)c2)cs1,-9,1,26*,5,-3,0
Cc1ccc(CN2CCN(Cc3ccc(-n4cccn4)cc3)CC2CCO)cc1 (stereo unspecified),7,-15,-5,9,-14,0
CCNC(=O)C1(C)CCCN(Cc2csc(-c3ccccc3)n2)C1 (stereo unspecified),12,-11,-7,10,-8,0
O=C(Nc1cccc([N+](=O)[O-])c1)c1cc2ccccc2cc1O,4,22,10,-12,10,16*
CN(C(=O)COC(=O)c1ccc(Cl)s1)C1(C#N)CCCCC1,-3,-14,11,16,-2,0
O=C(NCc1ccon1)C1CCC(=O)N(CCc2ccc(Cl)cc2)C1 (stereo unspecified),-17,-11,15,19,7,0
CSc1nc(C)c(C(=O)C[n+]2ccccc2)cc1C#N,16,28*,-10,-14,-7,0
SMILES,M1 PAM parental,CHRM1 antagonist,CHO-K1 Ca antag,M1 PAM,CHRM1 agonist,CHO-K1 Ca ag
COc1ccc(C(=O)N2CCCC(Nc3ccc(C)c(C)c3)C2)c(OC)n1 (stereo unspecified),-5,-6,-1,3,-3,0
COc1ccccc1N(CC(=O)NC1CCCCC1)C(=O)CNC(=O)c1cccs1,-8,-20,4,15,3,1
COc1ccccc1CN1CCC(CNS(=O)(=O)c2cc(-c3cc(C)no3)ccc2C)CC1,7,66*,-23,-24,-3,6
COc1ccc(CC(=O)Nc2ccccc2-c2ccccc2)cc1OC,19,-2,0,1,-3,5
Cc1cc[n+](CC(=O)c2ccc(NC(=O)c3ccccc3)cc2)cc1,-11,32*,7,-12,-6,0
O=C(CSc1nnc(-c2cccs2)n1-c1ccccc1)N1CCOCC1,-24,23,35*,-8,-1,0
O=C(O)CN1C(=O)COc2ccc(S(=O)(=O)N3CCCCCC3)cc21,17,2,-18,2,-1,0
Cc1ccc(-n2cc(C(C)(C)C)[nH]c2=S)cc1,-5,27,26*,-8,-4,0
Cc1cc2c(cc1C)NC(C)CC(=O)N2 (stereo unspecified),10,2,-5,-4,-2,0
COc1cccc(NC(=O)CSc2nc(O)c(C)c(=O)n2-c2ccc(C)cc2)c1,-8,-5,-8,3,0,-1
Cc1onc(-c2ccccc2)c1C(=O)NNC(=S)NC(=O)c1ccc(Cl)cc1Cl,-12,16,1,-28,90*,26*
C[n+]1c(-c2ccccc2)cc2c(=Cc3ccccc3)c3ccccc3n21,-4,46*,4,-27,-9,0
N=c1c2c(n(Cc3ccc(Br)cc3)c3c1CCC3)CCCC2,-12,26*,14,-25,-10,0
O=C1NC2c3c(Cl)sc(Cl)c3C(=O)C2O1 (stereo unspecified),4,-28,-8,28*,5,0
Cc1ccc(C(=O)OCc2nc3ccccc3s2)o1,5,-1,3,5,-2,16*
COC(/C(=N/O)c1ccc(Cl)cc1)c1ccccc1 (stereo unspecified),-17,47*,31*,-20,-6,9
COc1ccc(C(=S)N2CCOCC2)cc1OC(=O)c1ccc(C)cc1,-4,4,-9,3,-5,0
CCc1ccc2oc(-c3ccc(OC)cc3)cc(=Nc3c(C)n(C)n(-c4ccccc4)c3=O)c2c1,2,47*,-11,-22,-5,3
COc1cccc(CN2CC(C(=O)N(C)C3CCOCC3)CCC2=O)c1 (stereo unspecified),-6,-9,30*,3,-4,0
O=C(O)c1ccc(C(=O)O)c(C(=O)c2ccc(NC(=O)c3ccccc3)cc2)c1,7,-12,-8,6,-4,0
N#CC(C#N)=C1CCCc2sccc21,6,-8,-2,3,-5,1
COc1cccc(CC(=O)OCC(=O)NC(Cc2ccccc2)C(C)=O)c1 (stereo unspecified),14,-14,-8,13,-1,2
Cc1cnc(CNC(=O)c2ccc3oc(Cc4ccc(Cl)cc4)nc3c2)cn1,14,-3,6,11,-1,2
Cc1cc(NC(=O)CSc2nnnn2-c2ccccc2C)no1,-20,28*,14,-13,-1,0
